Source: PubChem BioAssay
Calls of active or inactive are those of the source.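 The calls were made as follows, unless noted: active = inhibition at or above 50% at 10 µM; inactive = inhibition below 50%.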

Legend:
[1] = inhibitors of TNFa-induced NFkB p65 translocation, primary screen, imaging, HUVEC, MLSMR starter and 10KST1 sets (AID 438;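 active = inhibition above 20% together with a positive visual image hit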;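 also: compound added about 3h40 before a 20 min TNFalpha stimulation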;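 as to inhibition: signal is the nuclear over cytoplasmic p65 intensity ratio per well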); details: HUVEC TNFa-induced p65 nuclear translocation; cell count: measured here: nuclei count (cytotoxicity indicator), at 2.08 µM; inhibition: at 2 µM, stronger effect = higher value, 0% TNFa-plus-vehicle, 100% no-TNFa wells
[2] = reduction of polyQ htt aggregates in cells – imaging, exon1htt(103Q)mCFP cells, high-content imaging, primary screen (AID 483;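 active = visual image review flags a hit and inhibition of aggregation exceeds 20%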;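 also: compound exposure lasted 3 days before fixation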;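 as to nuclei count: percent of the per-plate median nuclei count of sample wells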); details: exon1htt(103Q)mCFP cell line, aggregate imaging, at 2 µM; inhibition of aggregation: stronger effect = higher value; nuclei count: measured here: cell count, toxicity
[3] = endothelial E-selectin expression blockers – imaging, HUVEC, immunofluorescence, MLSMR starter and 10KST1 sets, primary screen (AID 487;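 active = visually confirmed hit in the image check and inhibition above 20%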;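 as to inhibition: signal is fraction of cell area covered by stained E-selectin grains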;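 as to nuclei count: 100% = median nuclei count of all wells on the same plate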); details: HUVEC TNFalpha-induced E-selectin immunofluorescence imaging, at 2 µM; inhibition: stronger effect = higher value; nuclei count: measured here: cell number, toxicity
[4] = biological target: Voltage-gated potassium channel subunit beta-2 (Rattus norvegicus) (UniProt P62483); experiment: inhibitors of rat Kvbeta2 reductase activity – biochemical, NADPH fluorescence, primary screen (AID 622;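 active = fluorescence slope higher than the sample average by over 3 SD, cut at about -0.22 in these data, passing the limit was not always enough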;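 also: slope of raw intensity against log time taken from 70 to 1610 s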); details: recombinant KvBeta, 4-cyanobenzaldehyde reduction, at 10 µM, stronger effect = higher value
Chain of Voltage-gated potassium channel subunit beta-2 (Rattus norvegicus) (P62483 whole entry, looked up): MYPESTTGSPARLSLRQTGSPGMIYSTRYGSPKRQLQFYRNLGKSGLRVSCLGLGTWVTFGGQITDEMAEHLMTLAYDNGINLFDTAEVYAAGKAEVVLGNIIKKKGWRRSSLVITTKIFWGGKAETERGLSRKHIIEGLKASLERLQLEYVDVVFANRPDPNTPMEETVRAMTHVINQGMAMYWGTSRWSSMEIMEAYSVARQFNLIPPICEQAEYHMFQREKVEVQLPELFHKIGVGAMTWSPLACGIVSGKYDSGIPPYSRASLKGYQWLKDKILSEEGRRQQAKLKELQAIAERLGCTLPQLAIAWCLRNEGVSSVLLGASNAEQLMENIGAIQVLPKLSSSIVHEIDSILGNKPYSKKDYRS

[5] = biological target: Voltage-gated potassium channel subunit beta-2 (Rattus norvegicus) (UniProt P62483); experiment: enhancers of rat Kvbeta2 NADPH turnover – biochemical, NADPH fluorescence, primary screen (AID 623;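 active = NADPH fluorescence slope more negative than the mean of all samples by about 3 SD, 99.7% confidence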;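 also: fluorescence intensity change per second fitted from 20 to 320 s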); details: Recombinant KvBeta, NADPH fluorescence decrease slope, 10 min; at 10 µM; stronger effect = lower value
[6] = biological target: Alpha-2C adrenergic receptor (Homo sapiens) (UniProt P18825); experiment: compounds altering alpha2C-coupled GIRK flux – cell-based, HEK293 alpha2C/GIRK1/2, thallium flux, primary screen (AID 624;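 active = fluorescence slope after compound addition differing from the mean of all screened samples at 99.7% confidence, in either direction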;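 also: slope of fluorescence ratio to pre-addition baseline per second over 15 to 24 s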); details: thallium flux BTC fluorescence, at 10 µM, actives lie on both sides
Chain of Alpha-2C adrenergic receptor (Homo sapiens) (P18825 whole entry, looked up): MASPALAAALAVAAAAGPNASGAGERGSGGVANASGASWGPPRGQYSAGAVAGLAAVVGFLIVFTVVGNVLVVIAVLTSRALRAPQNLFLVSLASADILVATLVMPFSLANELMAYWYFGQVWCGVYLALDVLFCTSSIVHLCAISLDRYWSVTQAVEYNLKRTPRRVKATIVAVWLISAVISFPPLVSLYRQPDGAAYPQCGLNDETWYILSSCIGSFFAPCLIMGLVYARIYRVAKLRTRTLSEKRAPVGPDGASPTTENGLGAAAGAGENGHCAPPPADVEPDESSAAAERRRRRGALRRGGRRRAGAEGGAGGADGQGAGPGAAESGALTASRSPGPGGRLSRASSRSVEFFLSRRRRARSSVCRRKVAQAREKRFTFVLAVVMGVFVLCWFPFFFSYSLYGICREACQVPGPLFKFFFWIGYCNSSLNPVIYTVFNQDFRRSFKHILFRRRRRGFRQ

[7] = blockers of RIG-like receptor reporter activation – cell-based, Sendai virus stimulus, luciferase, 10K MLSCN set, TLR/RLR signaling modifier project, primary screen (AID 602276); details: HEK293 RL24 IRF3 luciferase reporter, at 10 µM, stronger effect = higher value;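 also: firefly luciferase from ISG56 promoter only with Renilla not read in this screen; 0% = Sendai virus plus DMSO and 100% = medium plus DMSO without virus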
[8] = TLR3 IRF3 reporter activation blockers – cell-based, poly I:C stimulus, luciferase, 10K MLSCN set, primary screen (AID 602277;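 active = inhibition of the reporter signal at or above 50%; inactive = inhibition below 50%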); details: HEK293-TLR3 RL24 IRF3 luciferase reporter, at 10 µM, stronger effect = higher value

Row | Structure (SMILES) | cell count [1] | inhibition [1] | inhibition of aggregation [2] | nuclei count [2] | inhibition [3] | nuclei count [3] | fluorescence slope [4] | NADPH fluorescence slope [5] | slope [6] | inhibition [7] | inhibition [8]
1 | NC(=O)C1CCN(c2nc(-c3ccccc3)nc3ccccc23)CC1 | 554 | -15.4% (inactive) | 2% (inactive) | 116% | 49.5% (inactive) | 92.8% | -0.46 (inactive) | -6.1e-05 (inactive) | 0.00467 (inactive) | 10% (inactive) | 8.01% (inactive)
2 | CCn1c(SCC(=O)Nc2ccc3c(c2)OCO3)nc2c(c1=O)SC(C)C2 (centres undefined) | 496 | 9.6% (inactive) | 4% (inactive) | 111% | 15.4% (inactive) | 95.3% | -0.561 (inactive) | -5e-05 (inactive) | 0.00661 (inactive) | -0.539% (inactive) | 16.9% (inactive)
3 | Cc1ccc2nc3c(cc(C(=O)NCC4CCCO4)n3C)c(=O)n2c1 (centres undefined) | 405 | 9.7% (inactive) | 2.7% (inactive) | 111% | -25.5% (inactive) | 114% | -0.0813 (active) | -3.2e-06 (inactive) | 0.00481 (inactive) | -21.8% (inactive) | -39.8% (inactive)
4 | COc1ccc(NC(=O)C2CCCCN2S(=O)(=O)c2ccc(F)cc2)cc1 (centres undefined) | 630 | 3.7% (inactive) | 27.3% (inactive) | 76.6% | -67.7% (inactive) | 105% | -0.584 (inactive) | -2.4e-05 (inactive) | 0.00664 (inactive) | 15.6% (inactive) | 42.2% (inactive)
5 | C=CCn1c(COc2ccc(CC)cc2)nnc1SC/C(O)=C(\C#N)c1nc2ccccc2[nH]1 | 705 | -4.3% (inactive) | 3.6% (inactive) | 101% | -10.1% (inactive) | 108% | -0.379 (inactive) | 8.9e-06 (inactive) | 0.0031 (inactive) | 21.3% (inactive) | 14.4% (inactive)
6 | Cc1nc2ccccc2n1CCC(=O)Nc1cccc(F)c1 | 606 | -4.8% (inactive) | 0.2% (inactive) | 100% | -23.9% (inactive) | 110% | -0.303 (inactive) | 9.1e-07 (inactive) | 0.00551 (inactive) | 16.2% (inactive) | 4.83% (inactive)
7 | Cc1cc2ncc(-c3ccc(Cl)cc3)c(N)n2n1 | 930 | -1.7% (inactive) | -6% (inactive) | 129% | -36.3% (inactive) | 125% | -0.583 (inactive) | 2.1e-05 (inactive) | 0.00574 (inactive) | -34% (inactive) | -158% (inactive)
8 | COc1ccc(CCNC(=O)CSc2nnnn2-c2ccccc2OC)cc1OC | 681 | -1.1% (inactive) | 1.5% (inactive) | 106% | -10.8% (inactive) | 109% | -0.531 (inactive) | -5.1e-05 (inactive) | 0.00687 (inactive) | 15.3% (inactive) | 31.8% (inactive)
9 | Cn1nc(-c2ccc(N3CCCCC3)c(NC(=O)c3ccco3)c2)c2ccccc2c1=O | 672 | -15.6% (inactive) | -14.2% (inactive) | 62.8% | 32.2% (inactive) | 84.4% | -0.5 (inactive) | -5.2e-06 (inactive) | 0.00571 (inactive) | 13.4% (inactive) | 75.2% (active)
10 | COc1cccc(-n2c(CNc3ccc(F)cc3)nnc2SCC(N)=O)c1 | 475 | 1.9% (inactive) | -17% (inactive) | 113% | -32.3% (inactive) | 76.1% | -0.49 (inactive) | -1.9e-05 (inactive) | 0.00474 (inactive) | 15.9% (inactive) | 24% (inactive)
11 | Cc1onc(-c2ccccc2)c1C(=O)N1CCN(C(=O)c2ccco2)CC1 | 601 | 2.2% (inactive) | -0.2% (inactive) | 111% | -20.4% (inactive) | 93.8% | -0.5 (inactive) | -4.3e-05 (inactive) | 0.00556 (inactive) | 14.1% (inactive) | 20.5% (inactive)
12 | Cc1ccc(C)c(N(CC(=O)NC2CCCC2)C(=O)CCCC(=O)Nc2ccccn2)c1 | 516 | -18.3% (inactive) | 7.5% (inactive) | 93.9% | -50.6% (inactive) | 95.7% | -0.539 (inactive) | -4.4e-05 (inactive) | 0.00581 (inactive) | 13.6% (inactive) | 27.2% (inactive)
13 | COCCOC(=O)C1=C(C)OC(N)=C(C#N)C1c1ccc2c(c1)OCO2 (centres undefined) | 468 | -0.5% (inactive) | 12.6% (inactive) | 104% | -87.8% (inactive) | 110% | -0.44 (inactive) | -3.9e-05 (inactive) | 0.00523 (inactive) | 5.43% (inactive) | 23.2% (inactive)
14 | Cc1c(NC(=O)c2nn(C)c(=O)c3ccccc23)c(=O)n(-c2ccccc2)n1C | 426 | 4.2% (inactive) | -1.2% (inactive) | 98.9% | -56.3% (inactive) | 136% | -0.496 (inactive) | -1.3e-05 (inactive) | 0.00499 (inactive) | 0.784% (inactive) | -0.356% (inactive)
